# Active and inactive are the calls of the source.
# What was measured:
# [1] = tested on: Wnt5a (protein binding on small-molecule microarray); assay: Wnt5a binders on small-molecule microarray, primary screen, biophysical, 635/667 nm fluorescence (AID 1142); conditions: 635 nm fluorescence, higher = more signal;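 also: fluorescence read at 667 nm with signal to noise per printed feature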
# [2] = cell viability in Huh7 cells, primary screen, cytotoxicity control for HCV replication inhibitor project, CellTiter-Glo luminescence, basal, 48 h (AID 1143); conditions: Huh7 HCV replicon, higher = more signal, called active from +8 up or from −8 down;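 also: Huh7 hepatoma cells carrying a hepatitis C replication reporter with no stimulus; test concentration not given here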
# [3] = CREB reporter modulators without forskolin, primary screen, cell-based, PC12, CRE-LacZ reporter, unstimulated (AID 1145); conditions: no forskolin, luminescence, 4.5 h, higher = more signal, called active from +8 up or from −8 down
# [4] = CREB reporter modulators under forskolin, primary screen, cell-based, PC12, CRE-LacZ reporter, forskolin-stimulated (AID 1146); conditions: luminescence, 4.5 h, higher = more signal, called active from +8 up or from −8 down;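 also: PC12 cells with 6xCRE LacZ reporter stimulated by forskolin 10 µM; beta-galactosidase reporter signal reflecting CREB driven transcription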
# [5] = target: Streptavidin (Streptomyces avidinii) (UniProt P22629); assay: streptavidin binders on small-molecule microarray, primary screen, artefact control for SMM compound annotation, biophysical, 635/667 nm fluorescence (AID 1147); conditions: streptavidin binding, higher = more signal;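 also: signal reflects streptavidin binding to arrayed compounds as a control protein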
# [6] = small-molecule binders of probe aInhba, primary screen, biochemical, small-molecule microarray, 635/667 nm fluorescence (AID 1148); conditions: higher = more signal;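 also: score merges 667nm spot fluorescence with signal-to-noise for antibody binding to printed compounds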
# [7] = target: Torsin-1A (Homo sapiens) (UniProt O14656); assay: torsin A binders from cell lysate, primary screen, small-molecule microarray, wild-type, 635/667 nm (AID 1149); conditions: COS7 hTOR1A-WT lysate, 635 nm fluorescence, higher = more signal
# [8] = target: Torsin-1A (Homo sapiens) (UniProt O14656); assay: small-molecule binders of mutant TOR1A in lysate, primary screen, cell lysate, small-molecule microarray, COS7 lysate, 635/667 nm fluorescence (AID 1150); conditions: COS7 hTOR1A mutant lysate, 635 nm fluorescence, higher = more signal;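 also: score pools 667 nm emission and signal to noise measuring lysate protein binding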
# [9] = tested on: Sonic hedgehog protein (Shh); assay: small-molecule binders of Shh protein, primary screen, biochemical, small-molecule microarray, 635/667 nm fluorescence (AID 1151); conditions: small-molecule microarray binding, 635 nm fluorescence; higher = more signal;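 also: Shh protein binding to compounds spotted on small-molecule microarray slides; score combines spot fluorescence intensity with signal-to-noise across triplicate slides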
# [10] = E. coli DRC41 culture turbidity changes, primary screen, E. coli filamentation inducer project, strain DRC41, OD650, 48 h (AID 1152);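 also: E. coli MC1000 strain DRC41 lacking acrAB efflux pump and sulA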; conditions: E. coli DRC41 (acrAB sulA), higher = more signal, called active from +8 up or from −8 down
# [11] = small-molecule binders of probe aLefty1, primary screen, biochemical, small-molecule microarray, 635/667 nm fluorescence (AID 1153); conditions: higher = more signal;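 also: score merges spot fluorescence with signal-to-noise ratio from the scanned slide images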
# [12] = PSAC antagonists in infected red cells, primary screen, cell-based, P. falciparum Indochina, OD700, 1 h (AID 1154); conditions: P. falciparum Indochina infected RBC osmotic lysis, higher = more signal, called active from +8 up or from −8 down
# [13] = PSAC antagonists in infected red cells, primary screen, cell-based, P. falciparum Indochina, OD700, 2 h (AID 1155);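 also: lysis reports solute entry through the parasite surface anion channel PSAC; channel blockers reduce lysis of infected cells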; conditions: P. falciparum Indochina infected erythrocytes, osmotic lysis OD700; higher = more signal, called active from +8 up or from −8 down
# [14] = osmotic lysis modulators in infected erythrocytes, primary screen, PSAC antagonist project, cell-based, P. falciparum Indochina, OD700, 3 h (AID 1156); conditions: higher = more signal, called active from +8 up or from −8 down
# [15] = PSAC antagonists in infected red cells, primary screen, cell-based, P. falciparum Indochina, OD700, 18 h (AID 1157); conditions: P. falciparum Indochina infected erythrocytes, osmotic lysis OD700, 18 h; higher = more signal, called active from +8 up or from −8 down
# [16] = modulators of S6 phosphorylation in cells, primary screen, cell-based, A549, cytoblot, luminescence, serum-stimulated (AID 1158); conditions: A549 phospho-S6 cytoblot, 5 h, higher = more signal;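 also: serum-stimulated A549 lung adenocarcinoma cells; signal is phosphorylated S6 detected by cytoblot immunostaining with HRP secondary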
# [17] = target: NADPH oxidase 2 (Homo sapiens) (UniProt P04839); assay: NOX2-dependent H2O2 signal modulators, primary screen, NOX inhibitor project, cell-based, HEK293-NOX2, PMA-stimulated, Amplex Red fluorescence (AID 1159); conditions: 45 min, higher = more signal, called active from +8 up or from −8 down; also: test concentration not given here
# [18] = target: NADPH oxidase 4 (Homo sapiens) (UniProt Q9NPH5); assay: NOX4-dependent H2O2 signal modulators, primary screen, NOX inhibitor project, cell-based, HEK293-NOX4, tetracycline-induced, Amplex Red fluorescence (AID 1160); conditions: 45 min, higher = more signal, called active from +8 up or from −8 down
# [19] = target: NADPH oxidase 5 (Homo sapiens) (UniProt Q96PH1); assay: NOX5-dependent H2O2 signal modulators, primary screen, NOX inhibitor project, cell-based, HEK293-NOX5, Amplex Red fluorescence (AID 1161); conditions: HEK293-NOX5, ionomycin, 45 min, higher = more signal
# [20] = A549 cell viability effects, profiling panel, calcein-AM fluorescence, 48 h, basal (AID 1162); conditions: higher = more signal; also: test concentration not given here
# Sequence of NADPH oxidase 5 (Homo sapiens) (Q96PH1 whole entry, looked up): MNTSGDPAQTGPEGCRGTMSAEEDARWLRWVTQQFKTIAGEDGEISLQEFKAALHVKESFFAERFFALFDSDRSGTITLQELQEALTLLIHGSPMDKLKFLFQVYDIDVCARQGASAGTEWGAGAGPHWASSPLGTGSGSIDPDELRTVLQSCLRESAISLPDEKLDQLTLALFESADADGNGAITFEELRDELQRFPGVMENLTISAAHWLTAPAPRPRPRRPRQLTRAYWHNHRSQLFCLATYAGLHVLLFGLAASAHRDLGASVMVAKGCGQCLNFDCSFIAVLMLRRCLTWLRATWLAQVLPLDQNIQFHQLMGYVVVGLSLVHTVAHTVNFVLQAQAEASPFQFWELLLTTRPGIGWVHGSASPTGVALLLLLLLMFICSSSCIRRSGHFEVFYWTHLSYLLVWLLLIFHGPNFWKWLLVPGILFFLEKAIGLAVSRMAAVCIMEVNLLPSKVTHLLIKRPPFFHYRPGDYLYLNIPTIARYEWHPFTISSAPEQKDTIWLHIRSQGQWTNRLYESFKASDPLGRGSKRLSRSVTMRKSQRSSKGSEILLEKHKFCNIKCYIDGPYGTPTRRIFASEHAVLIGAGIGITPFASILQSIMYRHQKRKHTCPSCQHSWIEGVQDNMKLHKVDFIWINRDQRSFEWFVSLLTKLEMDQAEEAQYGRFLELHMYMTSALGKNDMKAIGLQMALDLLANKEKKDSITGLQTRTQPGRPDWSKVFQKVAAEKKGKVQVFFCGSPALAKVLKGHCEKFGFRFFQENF
# Sequence of NADPH oxidase 2 (Homo sapiens) (P04839 whole entry, looked up): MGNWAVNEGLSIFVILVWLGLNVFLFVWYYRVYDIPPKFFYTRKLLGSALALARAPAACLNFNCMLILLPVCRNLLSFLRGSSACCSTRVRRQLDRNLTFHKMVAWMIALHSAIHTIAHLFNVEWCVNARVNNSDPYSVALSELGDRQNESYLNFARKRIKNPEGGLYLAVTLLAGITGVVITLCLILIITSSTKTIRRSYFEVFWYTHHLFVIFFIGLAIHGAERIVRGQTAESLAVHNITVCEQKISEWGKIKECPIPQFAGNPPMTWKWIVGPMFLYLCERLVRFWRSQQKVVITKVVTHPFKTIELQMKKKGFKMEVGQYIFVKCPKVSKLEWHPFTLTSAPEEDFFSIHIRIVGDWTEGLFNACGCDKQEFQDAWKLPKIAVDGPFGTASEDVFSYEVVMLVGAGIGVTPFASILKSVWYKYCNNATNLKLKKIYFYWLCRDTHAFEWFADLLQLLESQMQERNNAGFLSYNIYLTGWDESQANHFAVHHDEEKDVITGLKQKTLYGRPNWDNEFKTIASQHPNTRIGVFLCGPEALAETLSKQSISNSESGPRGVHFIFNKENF
# Sequence of Torsin-1A (Homo sapiens) (O14656 whole entry, looked up): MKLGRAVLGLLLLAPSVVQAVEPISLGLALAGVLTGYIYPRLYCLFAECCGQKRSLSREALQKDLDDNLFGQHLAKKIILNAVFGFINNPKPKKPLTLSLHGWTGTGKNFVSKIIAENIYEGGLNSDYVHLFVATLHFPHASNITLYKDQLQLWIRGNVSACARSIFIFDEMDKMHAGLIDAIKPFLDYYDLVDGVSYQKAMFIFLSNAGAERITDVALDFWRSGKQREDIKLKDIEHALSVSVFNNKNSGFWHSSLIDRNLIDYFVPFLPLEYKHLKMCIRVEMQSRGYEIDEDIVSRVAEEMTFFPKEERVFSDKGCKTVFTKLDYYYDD
# Sequence of Streptavidin (Streptomyces avidinii) (P22629 whole entry, looked up): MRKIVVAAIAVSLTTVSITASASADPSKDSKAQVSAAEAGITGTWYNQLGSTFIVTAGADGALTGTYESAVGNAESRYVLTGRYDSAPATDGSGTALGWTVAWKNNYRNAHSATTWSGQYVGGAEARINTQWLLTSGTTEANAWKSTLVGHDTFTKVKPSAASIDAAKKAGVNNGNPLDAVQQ
# Sequence of NADPH oxidase 4 (Homo sapiens) (Q9NPH5 whole entry, looked up): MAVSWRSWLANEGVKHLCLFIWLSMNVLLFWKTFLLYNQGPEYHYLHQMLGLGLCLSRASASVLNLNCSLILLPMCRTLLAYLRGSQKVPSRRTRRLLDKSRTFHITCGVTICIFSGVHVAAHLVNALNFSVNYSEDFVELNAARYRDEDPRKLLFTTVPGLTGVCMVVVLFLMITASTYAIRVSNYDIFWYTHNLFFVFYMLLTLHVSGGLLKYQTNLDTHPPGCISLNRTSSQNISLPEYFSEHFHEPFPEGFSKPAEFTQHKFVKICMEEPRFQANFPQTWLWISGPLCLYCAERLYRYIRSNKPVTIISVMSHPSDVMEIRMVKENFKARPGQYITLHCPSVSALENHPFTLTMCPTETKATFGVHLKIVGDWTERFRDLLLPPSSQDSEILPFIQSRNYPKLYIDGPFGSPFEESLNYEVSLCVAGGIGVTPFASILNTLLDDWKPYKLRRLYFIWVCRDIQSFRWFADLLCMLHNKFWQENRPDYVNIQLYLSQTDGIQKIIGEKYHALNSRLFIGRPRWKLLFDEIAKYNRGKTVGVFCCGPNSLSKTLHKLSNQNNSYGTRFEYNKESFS
Structure (SMILES),composite z-score [1],z-score [2],z-score [3],z-score [4],composite z-score [5],composite z-score [6],composite z-score [7],composite z-score [8],composite z-score [9],z-score [10],composite z-score [11],z-score [12],z-score [13],z-score [14],z-score [15],z-score [16],z-score [17],z-score [18],z-score [19],z-score [20]
[N-]=[N+]=NCc1ccccc1C[C@]1(C(=O)NCc2ccccc2)N=C(c2ccc(OCCCO)cc2)O[C@H]1c1ccccc1,0.46,-4.02 (inactive),1.11 (inactive),-1.14 (inactive),0.532,0.216,-0.265,0.765,-0.948,1.78 (inactive),0.832,10.9 (active),1.53 (inactive),3.76 (inactive),-0.605 (inactive),1.09,-0.425 (inactive),1.24 (inactive),0.0397,-2.79
Cc1ccc(S[C@]2(C(=O)NCC(C)C)CC(=O)N(C(C)C)[C@@H]2c2ccc(CO)cc2)cc1,0.114,-4.95 (inactive),0.182 (inactive),-0.838 (inactive),-1.13,0.0464,0.234,0.0167,-0.305,2.67 (inactive),-0.191,1.73 (inactive),-0.147 (inactive),-0.651 (inactive),-1.54 (inactive),3.27,0.827 (inactive),-0.881 (inactive),0.137,-0.0169
CC(C)(C)OC(=O)CC[C@@]1(C(=O)N2CCOCC2)N=C(c2ccc(OCCCO)cc2)O[C@@H]1c1ccccc1,0.674,-1.77 (inactive),1.56 (inactive),-0.257 (inactive),0.3,0.182,1.38,1.46,-0.0953,1.79 (inactive),0.951,20.8 (active),3.95 (inactive),0.794 (inactive),-0.73 (inactive),1.12,-0.261 (inactive),-0.961 (inactive),-0.0438,0.343
C=CCNC(=O)[C@H]1[C@@H]2C(=O)O[C@@H](c3ccccc3)[C@@H](c3ccccc3)N2[C@@H](c2ccccc2OCCO)[C@]12C(=O)N(C(=O)OCCOC)c1ccc(C#CCCO)cc12,0.641,-3.68 (inactive),0.472 (inactive),3.22 (inactive),0.876,0.561,1.02,0.546,0.861,1.4 (inactive),1.12,2.84 (inactive),1.32 (inactive),-0.383 (inactive),0.875 (inactive),0.0195,1.74 (inactive),1.42 (inactive),1.01,0.822
O=C(NCc1ccccc1)[C@@H]1c2ccccc2C(=O)N(Cc2ccccc2Cl)[C@H]1c1ccc(CO)cc1,0.531,-1.32 (inactive),-0.152 (inactive),-0.918 (inactive),0.527,-0.119,1.1,0.759,1.54,2.17 (inactive),0.139,1.79 (inactive),-0.576 (inactive),-0.0527 (inactive),-1.17 (inactive),0.894,-0.932 (inactive),0.992 (inactive),-0.544,0.703
C=CCN1C(=O)[C@@]2(O[C@@H](CCO)[C@H]([Si](C)(C)c3ccc(OC)cc3)[C@H]2C)c2cc(N3C(=O)c4cccc5cccc3c45)ccc21,-0.1,-7.95 (inactive),22.3 (active),-4.22 (inactive),0.168,0.017,0.408,0.579,0.567,1.29 (inactive),0.0313,24.5 (active),9.43 (active),0.0469 (inactive),2.56 (inactive),0.0438,-0.167 (inactive),0.606 (inactive),1.25,-3.04
CCN(CC)c1ccc(N2CC=CC34O[C@@H]5C=CCOC(=O)[C@@H]5[C@H]3C(=O)N(C(CO)C(C)C)[C@@H]4C2=O)cc1 (stereo not given in full),-0.191,-0.524 (inactive),0.471 (inactive),0.6 (inactive),-0.258,-0.391,-0.156,-0.701,0.0806,1.38 (inactive),0.189,-0.185 (inactive),-0.262 (inactive),1.21 (inactive),0.135 (inactive),-0.369,0.787 (inactive),0.196 (inactive),1.23,-0.0755
C#CCN1C(C(=O)OCC)OC[C@H]1c1ccccc1 (stereo not given in full),0.0718,-2.25 (inactive),1.12 (inactive),-0.678 (inactive),-0.0517,0.195,3.34,3.27,0.789,2.39 (inactive),-0.0061,0.0429 (inactive),-1.18 (inactive),0.696 (inactive),-2.37 (inactive),1.01,0.413 (inactive),0.918 (inactive),-0.727,0.208
COCCCN1C(=O)[C@@]2(Cc3ccccc31)c1ccccc1C(=O)N(Cc1ccccc1Cl)[C@H]2c1ccc(CO)cc1,0,-1.33 (inactive),-0.179 (inactive),-0.415 (inactive),-0.733,-0.108,-0.471,0.0439,0.0161,3.46 (inactive),0.0053,0.399 (inactive),-0.277 (inactive),-0.992 (inactive),-0.85 (inactive),1.34,-2.48 (inactive),0.163 (inactive),1.65,1.54
